Measured values published in PubChem BioAssay AID720511 (Broad Institute, 2013).
Out of some 350,000 compounds screened, about 1,300 (0.37%) were called active.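 Rule for the calls: active = mean added fluorescence quench of at least 8% versus neutral control, with both replicates also reaching 8%; inconclusive = only one of the mean or replicate conditions met; inactive = mean below 8% and not both replicates reaching 8%.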 The list comes from a sample in which actives are over-represented; it also holds similar structures and randomly drawn compounds.

Test: F508del CFTR correction, initial screen, CFBE line, single point (AID 720511);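 note: cells transiently co-express mutant CFTR-F508del with the halide-sensitive YFP; corrector assay measuring rescue of mutant channel to the surface after 24 h compound exposure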
Conditions: CFBE cells, YFP halide quenching, at 7.58 µM, stronger effect = higher value, % fluorescence drop versus neutral controls, stimulated with forskolin plus potentiator P3

Activity (quench increase), inactive:
CCOc1ccc(NC(=O)CCNC(=O)c2ccc(Br)cc2)cc1 -1.36%
COc1ccc(C(C)(O)c2nc(-c3ccc(C)c(C)c3)cs2)cc1 (stereo unspecified) 0.543%
CS(=O)(=O)N1C[C@@H](O)COC[C@@H]2O[C@H](CC(=O)NC3Cc4ccccc4C3)CC[C@H]21 -1.79%
CO[C@@H]1CN(C)C(=O)c2ccc(NS(=O)(=O)c3cccc(Cl)c3)cc2OC[C@H](C)NC[C@H]1C -1.91%
O=S(=O)(NC1CC1)c1ccc(Cl)cc1 0.433%
CO[C@@H](CN(C)S(=O)(=O)c1ccccc1)[C@H](C)CN(Cc1ccccc1Cl)[C@H](C)CO -3.7%
C[C@@H](NC(=O)[C@@H]1[C@@H](CO)[C@@H]2Cn3c(ccc(C4=CCCCC4)c3=O)[C@@H]2N1C)c1ccccc1 1.82%
Cc1noc(C)c1NC(=O)Nc1ccc2c(c1)CC(=O)N([C@@H](C)CO)C[C@H](C)[C@@H](CN(C)CC1CCCCC1)O2 0.161%
CC(C)(C)[S@@](=O)N1Cc2cc(C(=O)N3CCOCC3)nc(-c3cccc(-c4ccc(C#N)cc4)c3)c2[C@H]1CCO 1.68%
C[C@@H]1CCCCO[C@@H](CN(C)C(=O)Cc2ccccc2)[C@H](C)CN([C@@H](C)CO)C(=O)c2cc(NC(=O)Nc3ccc(F)cc3)ccc2O1 -1.42%
Cc1cccc(S(=O)(=O)N2C[C@@H]3[C@H](c4ccccc42)[C@H](CO)N3CC2CCOCC2)c1 -1%
CCCN1[C@H](C(=O)N2CCCCC2)[C@@H](CO)[C@@H]2Cn3c(ccc(-c4ccccc4F)c3=O)[C@@H]21 1.6%
C/C=C/c1cnc2c(c1)C(=O)N([C@@H](C)CO)C[C@@H](C)[C@@H](CN(C)S(=O)(=O)c1ccccc1F)O2 -0.914%
COc1ccc(NC(=O)C2(C)Cc3c(-c4ccc(C(N)=O)cc4)ccnc3O2)cc1 (stereo unspecified) -0.667%
CCNC(=O)C[C@@H]1CC[C@@H](NC(=O)NC2CCCCC2)[C@H](CO)O1 3.72%
CCCC(=O)Nc1ccc2c(c1)C(=O)N(C)C[C@@H](OC)[C@H](C)CN(C(C)=O)[C@H](C)CO2 -1.19%
COc1ccc(/C=C2\N=C3CCCN3C2=O)cc1 -1.7%
COCC#Cc1ccc([C@@H]2[C@@H](CO)N3CCCCN(C(=O)NC4CCCC4)C[C@H]23)cc1 -0.841%
C[C@H]1CCCCO[C@H](CN(C)Cc2ccccc2)[C@@H](C)CN([C@@H](C)CO)C(=O)c2cc(NC(=O)c3ccccc3)ccc2O1 -0.952%
C[C@@H]1CN([C@H](C)CO)C(=O)Cc2cc(NS(=O)(=O)c3ccc(F)cc3)ccc2O[C@H]1CN(C)C -0.0265%
COc1ccc(NC(=O)C/C(C)=N/NC(=O)c2cnccn2)cc1Cl 0.245%
COc1ccc(NC(=O)N(C)C[C@H]2OCCCC[C@H](C)Oc3ccc(NC(=O)NC4CCCCC4)cc3C(=O)N([C@@H](C)CO)C[C@@H]2C)cc1 -0.706%
CC(=O)Nc1ccc2nc(NC(=O)CS(=O)(=O)c3ccc(F)cc3)sc2c1 0.717%
CCCC#Cc1cnc2c(c1)C(=O)N([C@@H](C)CO)C[C@@H](C)[C@@H](CN(C)Cc1ccccc1F)O2 0.509%
NC(=O)c1ncn([C@@H]2O[C@H](C(=O)O)[C@@H](O)[C@H]2O)n1 2.03%
CCS(=O)(=O)Nc1ccc2c(c1)C(=O)N(C)[C@H]1CC[C@@H](CC(=O)Nc3ccccc3)O[C@H]1CO2 -3.46%
COc1ccccc1-c1cc2nc(NCc3cccc(Cl)c3)ccn2n1 0.85%
COc1ccc(NC(=O)N(C)C[C@H]2Oc3cc(C#CCN(C)C)ccc3S(=O)(=O)N([C@@H](C)CO)C[C@@H]2C)cc1 -0.575%
Cc1cccc(C(=O)OCC(=O)NCC(C)C)c1O 0.752%
Cc1ccc(S(=O)(=O)N(C)C[C@H]2OCCCC[C@@H](C)Oc3ccc(NC(=O)NC4CCCCC4)cc3C(=O)N([C@H](C)CO)C[C@@H]2C)cc1 0.861%
C[C@H]1CCCCO[C@@H](CN(C)Cc2ccccc2)[C@@H](C)CN([C@@H](C)CO)C(=O)c2cc(NC(=O)CCCN(C)C)ccc2O1 -1.18%
C[C@H]1CN([C@@H](C)CO)C(=O)Cc2cc(NS(=O)(=O)c3cn(C)cn3)ccc2O[C@H]1CN(C)C(=O)Nc1ccc(F)cc1 2.2%
COc1ccccc1C#Cc1ccc([C@@H]2[C@@H](CO)N(C(=O)C3CC3)[C@H]2C#N)cc1 2.81%
C[C@H](CO)N1C[C@H](C)[C@H](CN(C)Cc2ccc(C(F)(F)F)cc2)Oc2ccc(NS(C)(=O)=O)cc2C1=O 3.24%
CCN(CC)CCCNC(=O)c1cc2c(=O)[nH]c3ccc(C)cc3c2s1 4.04%
COc1ccc(/C=N/N=C2/C(=O)Nc3ccccc32)cc1O -1.27%
CCC1CCC2(CC1)NC(=O)N(CC(=O)Nc1ccc(OC)cc1)C2=O (stereo unspecified) 4.71%
CC1CCCCN1CCCNc1ccc(C(CC(N)=O)NC(=O)c2ccccc2)cc1[N+](=O)[O-] (stereo unspecified) -1.78%

Activity (quench increase), active:
COC(=O)COc1cccc2c(=O)n(CC(=O)NCc3ccccc3)ccc12 11%
CN1C(=O)c2cccc3c(N)ccc(c23)C1=O 23.7%
Cc1cccc(NS(=O)(=O)c2ccc(-c3cnc(C4CC4)o3)cc2)c1 10%
CCOC(=O)N1CCN(S(=O)(=O)c2ccc3c(c2)C(C)C(=O)N3)CC1 (stereo unspecified) 8.05%
Clc1ccc(Nc2ccc3ccccc3n2)cc1 9.55%
CCOC(=O)c1c(NC(=O)CN2C(=O)NC3(CCC(C)CC3)C2=O)sc(C)c1CC (stereo unspecified) 8.23%
Cc1ccc(CN(C)CC(=O)Nc2cccc([N+](=O)[O-])c2)o1 10.1%
CCN(CC)c1ccc(/C=N/NC(=O)c2cnccn2)c(O)c1 19.1%
